Experimental data published in PubChem BioAssay AID1159580 (chemical genetic matrix, 2015).
Hit rate of the full screen: of about 5,500 compounds, about 2,000 (36%) were called active. Another 18% or so got no clear call; they are omitted. Rule as the data show it: active = normalized growth mostly below about 0.91 (no sharp cut-off); inconclusive = no clear call, values can overlap the other calls; inactive = mostly above about 0.92. The list shows a part of the results.

Test: chemical genetic growth profiling, strain panel (AID 1159580);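 also: tested at 20 µM; growth read once vehicle control cultures reached saturation at 30 °C; 1 = growth at the plate median or of vehicle wells; lower values mean less growth of the strain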
Conditions: growth OD

Measured: normalized growth

CCC(C(=O)O)c1ccccc1 (configuration not stated)
inactive: S. cerevisiae deletion strains, locus YJR075W, strain HOC1, hits give low values 1 | S. cerevisiae deletion strains, locus YKL009W, strain mrt4, hits give low values 1.01 | S. cerevisiae deletion strains, locus YKL068W, hits give low values 0.976 | S. cerevisiae deletion strains, locus YKL085W, strain MDH1 (second series), hits give low values 0.981 | S. cerevisiae deletion strains, locus YKL085W, strain MDH1, hits give low values 0.981 | S. cerevisiae deletion strains, locus YKL160W, strain elf1, hits give low values 0.996 | S. cerevisiae deletion strains, locus YKL190W, strain CNB1, hits give low values 1.01 | S. cerevisiae deletion strains, locus YKR001C, strain vps1, hits give low values 0.987 | S. cerevisiae deletion strains, locus YKR026C, strain gcn3, hits give low values 0.99 | S. cerevisiae deletion strains, locus YKR091W, strain srl3, hits give low values 0.99 | S. cerevisiae deletion strains, locus YLL001W, strain dnm1, hits give low values 0.986 | S. cerevisiae deletion strains, locus YLL026W, hits give low values 0.977 | S. cerevisiae deletion strains, locus YLL041C, strain sdh2, hits give low values 1 | S. cerevisiae deletion strains, locus YLR027C, strain aat2, hits give low values 1 | S. cerevisiae deletion strains, locus YLR039C, strain RIC1, hits give low values 0.958 | S. cerevisiae deletion strains, locus YLR058C, strain SHM2, hits give low values 1 | S. cerevisiae deletion strains, locus YLR102C, strain apc9, hits give low values 0.995 | S. cerevisiae deletion strains, locus YLR113W, strain HOG1, hits give low values 0.912 | S. cerevisiae deletion strains, locus YLR221C, strain rsa3, hits give low values 0.992 | S. cerevisiae deletion strains, locus YLR258W, strain gsy2, hits give low values 1 | S. cerevisiae deletion strains, locus YLR262C, strain YPT6 (second series), hits give low values 1.01 | S. cerevisiae deletion strains, locus YLR262C, strain YPT6, hits give low values 0.966 | S. cerevisiae deletion strains, locus YLR268W, strain sec22, hits give low values 1.01 | S. cerevisiae deletion strains, locus YLR320W, strain mms22, hits give low values 0.989 | S. cerevisiae deletion strains, locus YLR330W, strain CHS5, hits give low values 1 | S. cerevisiae deletion strains, locus YLR342W, strain FKS1 (second series), hits give low values 0.994 | S. cerevisiae deletion strains, locus YLR342W, strain FKS1, hits give low values 0.998 | S. cerevisiae deletion strains, locus YLR357W, strain rsc2, hits give low values 0.951 | S. cerevisiae deletion strains, locus YLR370C, strain arc18, hits give low values 0.977 | S. cerevisiae deletion strains, locus YLR371W, strain rom2, hits give low values 1.01 | S. cerevisiae deletion strains, locus YLR384C, strain iki3, hits give low values 0.97 | S. cerevisiae deletion strains, locus YLR418C, strain cdc73, hits give low values 1.03 | S. cerevisiae deletion strains, locus YML016C, strain PPZ1, hits give low values 1 | S. cerevisiae deletion strains, locus YML032C, strain rad52, hits give low values 0.997 | S. cerevisiae deletion strains, locus YML120C, strain ndi1, hits give low values 0.979 | S. cerevisiae deletion strains, locus YML124C, strain tub3, hits give low values 1 | S. cerevisiae deletion strains, locus YMR058W, strain fet3, hits give low values 0.986 | S. cerevisiae deletion strains, locus YMR078C, strain ctf18, hits give low values 0.996 | S. cerevisiae deletion strains, locus YMR125W, strain sto1, hits give low values 0.977 | S. cerevisiae deletion strains, locus YMR129W, hits give low values 0.992 | S. cerevisiae deletion strains, locus YMR205C, strain PFK2, hits give low values 0.996 | S. cerevisiae deletion strains, locus YMR223W, strain ubp8, hits give low values 1 | S. cerevisiae deletion strains, locus YMR231W, strain pep5, hits give low values 0.992 | S. cerevisiae deletion strains, locus YMR263W, strain SAP30, hits give low values 1.01 | S. cerevisiae deletion strains, locus YMR307W, strain GAS1, hits give low values 1.07 | S. cerevisiae deletion strains, locus YNL067W, strain RPL9B, hits give low values 1.03 | S. cerevisiae deletion strains, locus YNL071W, strain lat1, hits give low values 0.989 | S. cerevisiae deletion strains, locus YNL128W, strain TEP1, hits give low values 1.02 | S. cerevisiae deletion strains, locus YNL153C, strain GIM3, hits give low values 1 | S. cerevisiae deletion strains, locus YNL183C, strain NPR1, hits give low values 0.905 | S. cerevisiae deletion strains, locus YNL209W, strain ssb2, hits give low values 0.989 | S. cerevisiae deletion strains, locus YNL233W, strain BNI4, hits give low values 0.999 | S. cerevisiae deletion strains, locus YNL248C, strain rpa49, hits give low values 0.984 | S. cerevisiae deletion strains, locus YNL250W, strain rad50, hits give low values 0.975 | S. cerevisiae deletion strains, locus YNL271C, strain bni1, hits give low values 0.988 | S. cerevisiae deletion strains, locus YNL298W, strain CLA4, hits give low values 0.989 | S. cerevisiae deletion strains, locus YNL307C, strain MCK1, hits give low values 0.999 | S. cerevisiae deletion strains, locus YNL322C, strain KRE1 (second series), hits give low values 0.972 | S. cerevisiae deletion strains, locus YNL322C, strain KRE1, hits give low values 1 | S. cerevisiae deletion strains, locus YNR049C, strain mso1, hits give low values 1.01 | S. cerevisiae deletion strains, locus YNR052C, strain pop2, hits give low values 0.99 | S. cerevisiae deletion strains, locus YOL006C, strain TOP1, hits give low values 1.03 | S. cerevisiae deletion strains, locus YOL012C, strain htz1 2.17 | S. cerevisiae deletion strains, locus YOL147C, strain pex11, hits give low values 0.998 | S. cerevisiae deletion strains, locus YOR001W, strain rrp6, hits give low values 0.974 | S. cerevisiae deletion strains, locus YOR061W, strain CKA2, hits give low values 1 | S. cerevisiae deletion strains, locus YOR069W, strain VPS5, hits give low values 1 | S. cerevisiae deletion strains, locus YOR070C, strain gyp1, hits give low values 0.976 | S. cerevisiae deletion strains, locus YOR080W, strain dia2, hits give low values 0.984 | S. cerevisiae deletion strains, locus YOR083W, strain WHI5, hits give low values 0.994 | S. cerevisiae deletion strains, locus YOR106W, strain vam3, hits give low values 0.989 | S. cerevisiae deletion strains, locus YOR136W, strain idh2, hits give low values 1.01 | S. cerevisiae deletion strains, locus YOR144C, strain elg1, hits give low values 0.999 | S. cerevisiae deletion strains, locus YOR184W, strain ser1, hits give low values 0.992 | S. cerevisiae deletion strains, locus YOR231W, strain MKK1, hits give low values 0.951 | S. cerevisiae deletion strains, locus YOR265W, strain rbl2, hits give low values 1 | S. cerevisiae deletion strains, locus YOR270C, strain vph1, hits give low values 1.02 | S. cerevisiae deletion strains, locus YOR290C, strain snf2, hits give low values 0.976 | S. cerevisiae deletion strains, locus YOR316C, strain cot1, hits give low values 1 | S. cerevisiae deletion strains, locus YPL051W, strain arl3, hits give low values 0.964 | S. cerevisiae deletion strains, locus YPL055C, strain LGE1, hits give low values 1.03 | S. cerevisiae deletion strains, locus YPL078C, strain atp4, hits give low values 0.974 | S. cerevisiae deletion strains, locus YPL106C, strain sse1, hits give low values 0.97 | S. cerevisiae deletion strains, locus YPL240C, strain hsp82, hits give low values 0.988 | S. cerevisiae deletion strains, locus YPL241C, strain CIN2, hits give low values 1.01 | S. cerevisiae deletion strains, locus YPL256C, strain CLN2, hits give low values 0.907 | S. cerevisiae deletion strains, locus YPR119W, strain clb2, hits give low values 0.994 | S. cerevisiae deletion strains, locus YPR141C, strain kar3, hits give low values 0.976 | S. cerevisiae deletion strains, locus YPR163C, strain tif3, hits give low values 1 | S. cerevisiae deletion strains, locus YPR167C, strain met16, hits give low values 0.999 | S. cerevisiae deletion strains, strain wtn01, hits give low values 0.999 | S. cerevisiae strains, strain wild type, hits give low values 1
